SMN2 splice enh = enhancers of SMN2 splice variant expression | HEK293 SMN2-luciferase splicing reporter, luminescence, 30-36 h | 2.8% of 210,000 active | Potency, µM (series often up to 46.1 µM), inactives show top-dose activity change, positive = activation, actives largely listed as activators; also: % of control where 0% means no effect; nearly all actives have a fitted effect of over 55% in size
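HEK293 cells carry an SMN2 minigene-luciferase reporter in which exon 7 inclusion puts luciferase in frame. Cells were seeded at 2000 cells/well, attached for 10-12 hours, then exposed to compounds for 30-36 hours at 37C before ONE-Glo luminescence.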
ELG1 genotox = genotoxicity induction in ELG1-luciferase HEK293T cells | HEK293T ELG1-luciferase reporter, luminescence, 16 h | Potency, µM (doses to about 46 µM), inactives show top-dose activity change, positive = activation, usual class: activators | 1.3% of 330,000 active | AID 504466; also: % of control where 0% means no effect; nearly all actives have a fitted effect of over 60% in size
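Luminescence read-out: rising ELG1-luciferase signal, reflecting elevated ELG1 protein under genetic stress, flags genotoxic compounds. Cells were treated for 16 hr at 37 °C before ONE-Glo detection.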
Rab9 promoter act = Rab9 promoter activation | Potency, µM (series often up to 9.22 µM), without a hit: at the highest dose activation, negative = inhibition, hits mostly activators | Huh7 Rab9 promoter-luciferase reporter, luminescence, 24 h | AID 485297 | 2.8% of 320,000 active; also: % of control where 0% means no effect; nearly all actives have a fitted effect of over 60% in size
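Cells were plated at 1500 per well in reduced-serum medium with 10% FBS and left 2 h. Compound in DMSO was then added for 24 h at 37 °C. Reporter signal was read by luminescence after 10 min with luciferase detection reagent.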
uPA generation = cell surface uPA generation inhibition. cell surface uPA generation assay, qHTS. Potency, µM (series often up to 38.3 µM), for the others: top-dose activity change, negative = inhibition, usual class: inhibitors. 0.31% of 330,000 active. AID 540303; active = well fitted inhibition curve with a large enough effect; inconclusive = small, poorly fitted or top-dose-only effect; inactive = no such curve, though single readings can be large or run the other way; tested in mouse RAW 264.7 cells; also: % is scaled to controls: 0 for no effect and ±100 for the full control effect; nearly all actives have a fitted effect of over 55% in size
NPC1 promoter act = NPC1 promoter activation; AID 485313; Huh7 NPC1 promoter luciferase reporter, 24 h; 2.4% of 320,000 active; Potency, µM (top dose mostly 9.22 µM), for inactives: at the highest dose activation, most hits filed as activators; also: % of control where 0% means no effect; nearly all actives have a fitted effect of over 60% in size
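Stable NPC1-promoter luciferase Huh7 line; cpd (DMSO) 24 h, 37 °C, 5% CO2; Amplite luciferase reagent 10 min RT; luminescence readout. qHTS format.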
FLuc counter = counter-screen for miR-21 project: firefly luciferase inhibitors or activators; purified FLuc, Km substrates, luminescence inhibition; Potency, µM (titrated, usually from 57.5 µM), for the others: top-dose activity change, negative = inhibition, actives largely listed as inhibitors; 6.9% of 360,000 active; AID 588342;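 also: plate controls were vehicle for no effect and reference inhibitor for full effect; nearly all actives have a fitted effect of over 55% in size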
Target sequence (P08659 whole entry, looked up): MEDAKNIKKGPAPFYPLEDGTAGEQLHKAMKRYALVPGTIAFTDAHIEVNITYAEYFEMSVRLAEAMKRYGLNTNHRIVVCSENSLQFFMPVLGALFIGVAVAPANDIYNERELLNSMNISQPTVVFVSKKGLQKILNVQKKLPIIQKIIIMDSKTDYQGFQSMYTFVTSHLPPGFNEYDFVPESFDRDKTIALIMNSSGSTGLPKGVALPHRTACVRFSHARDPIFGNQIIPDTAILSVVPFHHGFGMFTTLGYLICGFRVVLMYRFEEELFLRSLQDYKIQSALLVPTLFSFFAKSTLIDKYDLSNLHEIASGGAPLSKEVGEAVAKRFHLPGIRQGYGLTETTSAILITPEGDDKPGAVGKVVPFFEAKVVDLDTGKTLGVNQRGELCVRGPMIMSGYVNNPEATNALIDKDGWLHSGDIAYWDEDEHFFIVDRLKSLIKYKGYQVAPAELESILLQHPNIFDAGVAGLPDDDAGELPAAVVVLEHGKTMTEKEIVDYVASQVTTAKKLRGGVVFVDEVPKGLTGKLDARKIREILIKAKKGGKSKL
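Biochemical qHTS of compounds, final roughly 60 µM downward over six points, against 10 nM purified firefly luciferase using Km concentrations of substrates (10 uM D-luciferin, 10 uM ATP) in Tris acetate pH 7.5 buffer; luminescence output.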
An asterisk follows results filed as active; ? = inconclusive; nt = not tested or not shown. Rows were chosen to be rich in hits. Some 7.3% of all compounds tested hit in one or more screens of this group. Unless noted, calls follow the shape of the dose curve; as a rule, active = well fitted curve in the direction sought with a large enough effect; inconclusive = small, poorly fitted or top-dose-only effect, or another doubt; inactive = no such curve, though single readings can be large; an effect the other way counts as inactive or inconclusive. Potency is read from the fitted curve at half-maximal effect.

SMILES	SMN2 splice enh	ELG1 genotox	Rab9 promoter act	uPA generation	NPC1 promoter act	FLuc counter
COc1ccc(/C=C/C(=O)c2ccc(O)cc2O)cc1	-5.4%	nt	nt	nt	nt	nt
CCC(=O)Nc1c(C(=O)Nc2ccc3c(c2)OCCO3)oc2ccccc12	15.8µM*	9.8%	2.82µM*	1.9%	?	?
CC1(C)CC(=O)c2sc(NC(=O)CN3CCCCC3)nc2C1	-4.3%	-11.6%	-0.9%	5.9%	-0.7%	4.8%
COc1ccc(N2CCN(C(=O)CNC(=O)c3nn(-c4ccc(OC)cc4)c(=O)c4ccccc34)CC2)cc1	nt	-19.1%	7.7%	-1.5%	-1.1%	?
O=C(/C=C\Nc1ccc(Cl)cn1)c1ccc(Br)cc1	11.2µM*	?	2.51µM*	-3.1%	2µM*	?
C=CCN=Cc1sc2ccc(OCC)cc2c1O	nt	?	2.82µM*	nt	3.16µM*	8.49µM*
Cc1nn2c(=O)cc(COC(=O)c3ccc(NC(=O)C4CCCCC4)cc3)nc2s1	nt	nt	nt	nt	nt	-2.1%
CC(=O)c1ccc(NC(=O)c2ccn(C(=O)OCC(C)C)n2)cc1	10µM*	?	?	-12.3%	3.98µM*	19µM*
Cc1c(NC(=O)c2cccc(NC(=O)COc3ccccc3C#N)c2)c(=O)n(-c2ccccc2)n1C	nt	-3.3%	3.98µM*	?	2.24µM*	1.35µM*
O=[N+]([O-])c1ccccc1/C=N\Nc1nccs1	nt	-0.8%	0.9%	-0.7%	-1.8%	0.1%
Cc1cc(C)cc(N2CCn3c2nc2c3c(=O)n(CCCc3ccccc3)c(=O)n2C)c1	nt	nt	nt	nt	nt	-17.0%
Cc1ccc(CNC(=O)Nc2ccccc2)n1C	nt	7.8%	25.6%	4.1%	16.9%	19µM*
Cc1ccc(NC(=O)C2OCCc3ccccc32)cc1C (stereo not given)	nt	?	?	-15.6%	23.6%	15.1µM*
O/C(=C\c1ccc2ccccc2n1)c1ccncc1	nt	?	1.41µM*	?	2.51µM*	2.39µM*
C/C(=N\NC(=O)c1cc(Br)ccc1O)c1cccc(NC(=O)c2ccccc2F)c1	nt	10.3%	-5.2%	1.4%	-1.2%	?
Cc1ccc(S(=O)(=O)NCc2ccccc2)cc1C(=O)NCCc1ccc(S(N)(=O)=O)cc1	nt	0.5%	1.4%	11.4%	-3.1%	3.1%
COc1ccc(-c2nnc(SCc3cc(=O)c4cc(C)cc(C)c4[nH]3)n2C)cc1	nt	nt	nt	nt	nt	-9.5%
Cc1ccccc1OCCC(=O)N1CCN(S(=O)(=O)c2ccc(Br)cc2)CC1	nt	?	-2.6%	7.6%	-4.8%	-1.4%
COc1cc(OC)c2c(C)c(CC(=O)NCCc3ccccc3OC)c(=O)oc2c1	-4.0%	nt	nt	nt	nt	0.7%
N=c1c2ccccc2nc2n1CCCCCCCCCCC2	nt	nt	nt	-6.4%	nt	nt
CCN(CC)Cc1c(O)ccc2c1O/C(=C\C=C\c1ccccc1)C2=O	nt	-0.8%	-3.9%	-10.9%	-3.9%	12µM*
c1cnc(N2CCN(c3ncnc4c3oc3ccccc34)CC2)nc1	nt	12.4%	8.5%	nt	-1.7%	-0.8%
CN(Cc1nc(-c2cccc(Cl)c2)no1)C1CCOCC1	nt	?	2µM*	11.1%	?	?
CCCCCCOC(=O)Sc1nc2ccccc2o1	3.6%	0.6%	-0.5%	1.0%	-1.1%	23.9µM*
CC(=O)Nc1ccc(/C=N/NC(=O)c2cc(-c3ccco3)nc3ccccc23)cc1	nt	3.2%	3.1%	-0.7%	2.7%	2.13µM*
COc1cc(CNc2ccc(NC(C)=O)cc2)ccc1OCc1ccccc1C	14.9%	?	?	10.0%	13.3%	15.1µM*
O=C(CNC(=O)C1CCCCC1)OCC(=O)c1ccc(Br)cc1	nt	4.1%	0.1%	-0.3%	1.3%	1.69µM*
Cc1ccc(NC(=S)NC(=O)C2CCCC2)cc1C	nt	?	2.51µM*	6.1%	3.16µM*	10.7µM*
CCCCCn1cc2c(c1-c1ccccc1Br)c(=O)n(C)c(=O)n2C	-11.5%	nt	nt	nt	nt	-11.2%
O=C(O)CCC(=O)NNC(=O)c1ccc(-c2ccccc2)cc1	25.8%	2.4%	1.1%	7.8%	-1.4%	19µM*

Screens: PubChem BioAssay, National Center for Advancing Translational Sciences (NCATS)
